# Unmarked numbers belong to inactive results. Records with an inconclusive call do not appear. Some of the results follow. Active and inactive are the calls of the source. Unless noted, calls follow the shape of the dose curve; as a rule, active = well fitted curve in the direction sought with a large enough effect; inconclusive = small, poorly fitted or top-dose-only effect, or another doubt; inactive = no such curve, though single readings can be large; an effect the other way counts as inactive or inconclusive.
# Assays:
# [1] = qHTS assay for small molecule disruptors of the mitochondrial membrane potential - 1 hr assay (AID 651754; calls by dose curve; also: potency is read from the fitted curve at half-maximal effect; nearly all actives have a fitted effect of over 35% in size)
# Summary of the method: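 HepG2 cells, attached overnight at 37C, were exposed to compound or DMSO vehicle for 1 hr at 37C, 5% CO2, then stained with Mito-MPS dye for 30 min. Red aggregate versus green monomer fluorescence reports membrane potential.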
# [2] = qHTS assay for small molecule disruptors of the mitochondrial membrane potential - 5 hr assay (AID 651755; calls by dose curve; also: potency is read from the fitted curve at half-maximal effect; nearly all actives have a fitted effect of over 40% in size)
# Summary of the method: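 HepG2 cells, attached overnight at 37C, were exposed to compound or DMSO for 5 hr at 37C, 5% CO2. Mito-MPS dye was then added for 30 min, and fluorescence read at 490/535 nm (monomers) and 540/590 nm (aggregates).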
# [3] = target: Nuclear receptor subfamily 1 group I member 2 (Rattus norvegicus) (UniProt Q9R1A7); assay: qHTS assay for small molecule activators of the rat pregnane X receptor (rPXR) signaling pathway (AID 651751; call rule not given here; also: 0% is about no effect); details: rPXR reporter cells, luciferase (One-Glo), 24 h
# Chain of Nuclear receptor subfamily 1 group I member 2 (Rattus norvegicus) (Q9R1A7 whole entry, looked up): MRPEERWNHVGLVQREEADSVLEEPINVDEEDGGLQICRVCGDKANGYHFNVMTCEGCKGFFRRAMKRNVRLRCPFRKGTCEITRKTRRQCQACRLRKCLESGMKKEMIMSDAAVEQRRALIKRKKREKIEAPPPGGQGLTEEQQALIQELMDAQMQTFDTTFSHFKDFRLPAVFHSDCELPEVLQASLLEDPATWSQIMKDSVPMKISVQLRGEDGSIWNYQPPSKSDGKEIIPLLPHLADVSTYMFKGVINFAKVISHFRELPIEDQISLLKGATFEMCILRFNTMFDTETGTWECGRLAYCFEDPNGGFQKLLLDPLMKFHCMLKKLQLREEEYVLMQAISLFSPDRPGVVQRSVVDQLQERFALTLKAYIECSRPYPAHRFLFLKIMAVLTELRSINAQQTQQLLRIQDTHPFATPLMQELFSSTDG
# [4] = target: Cytochrome P450 3A4 (Homo sapiens) (UniProt P08684); assay: qHTS Assay for Activators of Cytochrome P450 3A4 (AID 885); also: nearly all actives have a fitted effect of over 65% in size
# Chain of Cytochrome P450 3A4 (Homo sapiens) (P08684 whole entry, looked up): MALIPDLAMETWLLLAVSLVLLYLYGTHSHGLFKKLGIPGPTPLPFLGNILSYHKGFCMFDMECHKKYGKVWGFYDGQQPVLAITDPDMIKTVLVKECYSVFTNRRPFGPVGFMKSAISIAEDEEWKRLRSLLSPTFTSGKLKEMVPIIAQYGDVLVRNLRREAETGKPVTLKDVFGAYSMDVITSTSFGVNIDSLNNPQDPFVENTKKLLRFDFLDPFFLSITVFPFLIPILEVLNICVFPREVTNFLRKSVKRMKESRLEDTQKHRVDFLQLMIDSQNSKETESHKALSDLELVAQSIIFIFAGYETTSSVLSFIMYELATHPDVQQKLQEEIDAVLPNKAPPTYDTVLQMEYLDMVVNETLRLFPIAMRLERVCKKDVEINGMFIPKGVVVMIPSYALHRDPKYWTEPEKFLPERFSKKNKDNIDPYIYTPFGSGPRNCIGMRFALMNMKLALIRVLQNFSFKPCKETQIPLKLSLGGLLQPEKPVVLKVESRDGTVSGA
# Summary of the method: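 Signal was normalized against complete inhibition by 57 uM ketoconazole. The reaction used 20nM CYP3A4 with 25uM Luciferin-PPXE, 10-min compound preincubation and a 60-min NADPH-supported step at RT.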
# [5] = S16 Schwann cell viability assay (CellTiter-Glo assay) (AID 624031); also: potency is read from the fitted curve at half-maximal effect; nearly all actives have a fitted effect of over 70% in size
# Summary of the method: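 Native S16 rat Schwann cells in DMEM/10% FBS without phenol red were incubated overnight, then exposed to compounds for 24 h at 37 °C/5% CO2. Viability was read as ATP luminescence (CellTiter-Glo), normalized to no-cell wells and DMSO (0%).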
# [6] = qHTS Assay for Identifying Gametocytocidal Compounds (AID 743244); also: potency is read from the fitted curve at half-maximal effect; details: P. falciparum 3D7 stage III-V gametocytes, alamarBlue, 72 h; max response: hits give low values
# Summary of the method: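 Using 20,000 stage III–V 3D7 gametocytes per well, compounds were incubated 72 h under 37 °C/5% CO2. Viability was then assessed by 24 h alamarBlue reduction, measured fluorometrically at 525/598 nm.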
# [7] = qHTS screen for small molecules that inhibit ELG1-dependent DNA repair: Hit Confirmation in Cell-Based Luciferin Assay (AID 624247); details: cell-free firefly luciferase luminescence counter-screen, ViewLux; also: potency is read from the fitted curve at half-maximal effect
# Summary of the method: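 Luciferin substrate reagent dispensed first, then compounds or DMSO vehicle pin-transferred, then luciferase enzyme added; luminescence read on a CCD-based plate reader.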
# [8] = target: ATPase family AAA domain-containing protein 5 (Homo sapiens) (UniProt Q96QE3); assay: HTS assay for small molecules that inhibit ELG1-dependent DNA repair in human embryonic kidney (HEK293T) cells expressing luciferase-tagged ELG1: Hit Confirmation (AID 624248); details: HEK293T ELG1-luciferase levels, luminescence; cells co-treated with 5-fluorouridine; also: potency is read from the fitted curve at half-maximal effect; nearly all actives have a fitted effect of over 55% in size
# Chain of ATPase family AAA domain-containing protein 5 (Homo sapiens) (Q96QE3 whole entry, looked up, the tested form may be a part): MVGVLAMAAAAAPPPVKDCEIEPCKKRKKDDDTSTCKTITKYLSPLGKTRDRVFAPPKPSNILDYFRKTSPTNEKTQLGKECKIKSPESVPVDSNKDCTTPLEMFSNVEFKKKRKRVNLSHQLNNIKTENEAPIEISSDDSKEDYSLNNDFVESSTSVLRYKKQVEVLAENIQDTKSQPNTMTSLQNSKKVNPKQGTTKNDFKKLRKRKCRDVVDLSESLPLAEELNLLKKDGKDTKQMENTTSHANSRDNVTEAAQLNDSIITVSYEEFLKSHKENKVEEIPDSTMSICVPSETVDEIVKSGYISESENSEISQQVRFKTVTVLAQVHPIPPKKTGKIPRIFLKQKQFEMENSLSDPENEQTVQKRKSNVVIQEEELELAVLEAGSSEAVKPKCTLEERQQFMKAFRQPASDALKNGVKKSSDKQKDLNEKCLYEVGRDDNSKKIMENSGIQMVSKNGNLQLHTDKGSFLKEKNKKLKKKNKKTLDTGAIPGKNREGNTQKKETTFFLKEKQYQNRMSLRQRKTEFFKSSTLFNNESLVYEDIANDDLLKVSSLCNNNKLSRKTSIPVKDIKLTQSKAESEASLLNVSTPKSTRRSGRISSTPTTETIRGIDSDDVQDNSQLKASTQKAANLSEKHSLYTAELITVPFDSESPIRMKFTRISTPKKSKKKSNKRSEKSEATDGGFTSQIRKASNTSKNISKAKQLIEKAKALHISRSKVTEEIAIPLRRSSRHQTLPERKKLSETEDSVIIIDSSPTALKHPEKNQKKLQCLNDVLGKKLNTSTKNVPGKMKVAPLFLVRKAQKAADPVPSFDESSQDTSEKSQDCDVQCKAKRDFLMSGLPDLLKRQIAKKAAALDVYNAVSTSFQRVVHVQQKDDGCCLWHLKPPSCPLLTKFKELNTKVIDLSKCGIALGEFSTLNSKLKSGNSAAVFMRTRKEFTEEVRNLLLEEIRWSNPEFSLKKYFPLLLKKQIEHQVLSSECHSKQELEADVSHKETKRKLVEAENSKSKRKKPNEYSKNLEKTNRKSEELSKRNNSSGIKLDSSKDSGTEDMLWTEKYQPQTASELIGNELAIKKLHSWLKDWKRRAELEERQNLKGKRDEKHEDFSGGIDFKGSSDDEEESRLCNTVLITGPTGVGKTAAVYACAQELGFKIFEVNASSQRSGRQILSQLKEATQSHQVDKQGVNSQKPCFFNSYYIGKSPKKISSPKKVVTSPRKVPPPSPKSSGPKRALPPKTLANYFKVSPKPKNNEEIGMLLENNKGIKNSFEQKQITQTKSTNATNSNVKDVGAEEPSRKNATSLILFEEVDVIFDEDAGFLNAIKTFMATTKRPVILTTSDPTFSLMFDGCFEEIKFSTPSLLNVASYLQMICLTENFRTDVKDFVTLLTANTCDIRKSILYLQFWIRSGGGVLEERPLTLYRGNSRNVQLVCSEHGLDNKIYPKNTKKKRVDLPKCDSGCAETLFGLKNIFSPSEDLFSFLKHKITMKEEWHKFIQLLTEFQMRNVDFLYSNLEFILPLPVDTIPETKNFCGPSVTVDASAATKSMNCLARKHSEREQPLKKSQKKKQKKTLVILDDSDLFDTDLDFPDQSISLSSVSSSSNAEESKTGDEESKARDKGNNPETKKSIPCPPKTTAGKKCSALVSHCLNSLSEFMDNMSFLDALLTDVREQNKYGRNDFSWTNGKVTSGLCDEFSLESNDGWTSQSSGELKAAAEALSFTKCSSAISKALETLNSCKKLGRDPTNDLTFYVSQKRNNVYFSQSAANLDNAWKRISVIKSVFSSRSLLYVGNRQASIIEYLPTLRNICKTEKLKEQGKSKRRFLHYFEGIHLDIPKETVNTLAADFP
# Summary of the method: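 Cells (2,000/well) received 5-Fluorouridine plus pin-transferred compound or DMSO and were incubated 16 hr at 37 °C, 5% CO2. Luciferase activity was read by ONE-Glo luminescence after 30 min at room temperature; inhibitors suppress the signal.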
# [9] = target: ATPase family AAA domain-containing protein 5 (Homo sapiens) (UniProt Q96QE3); assay: qHTS screen for small molecules that inhibit ELG1-dependent DNA repair in human embryonic kidney (HEK293T) cells expressing luciferase-tagged ELG1: Hit Confirmation using MMS Stimulated ELG1 (AID 624249); details: HEK293T luciferase-tagged ELG1 level; also: potency is read from the fitted curve at half-maximal effect; nearly all actives have a fitted effect of over 60% in size
# Summary of the method: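 Seed HEK293T ELG1-luc cells (2,000/well). Add compounds at ~5 h, then MMS to 10 µM final. Incubate 16 h. Measure luciferase using Amplight.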
# [10] = qHTS screen for small molecules that inhibit ELG1-dependent DNA repair: Hit Confirmation with MMS Viability (AID 624251); details: Cell viability with MMS; also: potency is read from the fitted curve at half-maximal effect; nearly all actives have a fitted effect of over 60% in size
# Summary of the method: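 ELG1-luc HEK293T cells were plated, then about 5 h later received compounds by pin transfer plus MMS at 10 µM final. Viability was read by CellTiter-Glo luminescence after 16 h.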
# [11] = target: Luciferin 4-monooxygenase (Photinus pyralis) (UniProt P08659); assay: qHTS screen for small molecules that inhibit ELG1-dependent DNA repair: Hit Confirmation in Biochemical Luciferin Assay (AID 624253); also: series mostly up to about 57 µM; % is scaled to controls: 0 for no effect and ±100 for the full control effect
# Summary of the method: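 Counter-screen against purified firefly luciferase: substrate reagent dispensed first, then compound or DMSO by pintool, then luciferase enzyme added. Luminescence read on a CCD-based imager.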
# [12] = target: Tyrosine-protein kinase Yes (Homo sapiens) (UniProt P07947); assay: qHTS for small molecule inhibitors of Yes1 kinase: Primary Screen (AID 686947); details: Yes1 kinase biochemical qHTS inhibition; also: potency is read from the fitted curve at half-maximal effect; nearly all actives have a fitted effect of over 60% in size
# Chain of Tyrosine-protein kinase Yes (Homo sapiens) (P07947 whole entry, looked up): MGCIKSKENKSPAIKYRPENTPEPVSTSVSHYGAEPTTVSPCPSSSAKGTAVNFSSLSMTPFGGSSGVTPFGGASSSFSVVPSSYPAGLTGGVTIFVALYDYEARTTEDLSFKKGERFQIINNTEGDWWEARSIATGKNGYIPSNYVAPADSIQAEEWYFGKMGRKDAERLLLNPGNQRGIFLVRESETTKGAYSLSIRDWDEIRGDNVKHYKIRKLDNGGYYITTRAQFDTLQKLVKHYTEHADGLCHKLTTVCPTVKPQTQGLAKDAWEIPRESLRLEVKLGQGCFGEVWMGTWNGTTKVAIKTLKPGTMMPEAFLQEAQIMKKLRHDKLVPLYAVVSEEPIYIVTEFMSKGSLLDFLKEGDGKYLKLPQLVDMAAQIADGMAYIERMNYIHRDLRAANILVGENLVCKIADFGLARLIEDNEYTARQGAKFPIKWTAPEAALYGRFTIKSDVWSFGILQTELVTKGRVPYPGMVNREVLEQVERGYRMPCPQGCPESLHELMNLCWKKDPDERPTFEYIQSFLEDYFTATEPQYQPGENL
# Summary of the method: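 ADP-Glo luminescence readout; final 4 nM Yes1, 0.1 mM ATP, 0.3 mg/mL poly(E4Y), Tris pH 7.5, MgCl2, DTT, Brij-35. 20 min compound preincubation, 60 min reaction at RT. Normalized to DMSO wells with and without enzyme.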
# [13] = qHTS for small molecule inhibitors of Yes1 kinase: Counter Assay (AID 686950);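 also: no kinase present so only ADP-Glo detection of a fixed ADP amount is tested; luminescence from ADP-Glo reporting ADP in a fixed ATP and ADP mixture; series mostly up to about 77 µM; 0% = DMSO wells with ATP plus ADP and -100% = ATP-only wells without ADP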
# Summary of the method: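 Enzyme-free ADP-Glo interference check: compounds were preincubated 20 min in buffer, then an ATP/ADP mix (0.08 mM ATP, 0.02 mM ADP final) was added for 60 min at room temperature before two-step ADP-Glo luminescence detection.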
compound,measurement,setting,value
Cc1c(N)cccc1N,Potency,[1],37.6 µM (active)
same,Potency,[2],37.6 µM (active)
Oc1cc(Cl)cc(Cl)c1Cl,Potency,[1],42.2 µM (active)
same,Potency,[2],42.2 µM (active)
ClC1=C(Cl)[C@]2(Cl)[C@H]3[C@H]([C@@H]4C=C[C@H]3C4)[C@]1(Cl)C2(Cl)Cl,max response,[3],7.41%
CNC[C@H](O)c1ccc(OC(=O)C(C)(C)C)c(OC(=O)C(C)(C)C)c1,Potency,[4],inactive
COc1cc(-c2ccc(-[n+]3nc(-c4ccccc4)nn3-c3ccc([N+](=O)[O-])cc3)c(OC)c2)ccc1-[n+]1nc(-c2ccccc2)nn1-c1ccc([N+](=O)[O-])cc1,Potency,[5],28.7 µM (active)
same,Potency,[6],5.62 µM (active)
CC(=O)[O][Sn]([c]1ccccc1)([c]1ccccc1)[c]1ccccc1,Potency,[7],1.99 µM (active)
same,Potency,[8],1.58 µM (active)
same,Potency,[9],0.281 µM (active)
same,Potency,[10],0.281 µM (active)
C[C@]12O[C@H](C[C@]1(O)CO)n1c3ccccc3c3c4c(c5c6ccccc6n2c5c31)CNC4=O,Potency,[6],2.51 µM (active)
Cc1c2ccccc2c(C)c2c1ccc1ccccc12,Potency,[4],inactive
C[C@@H]1C[C@H]2CC[C@H](O2)[C@H](C)C(=O)O[C@@H](C)C[C@@H]2CC[C@@H](O2)[C@@H](C)C(=O)O[C@H](C)C[C@H]2CC[C@H](O2)[C@H](C)C(=O)O[C@@H](C)C[C@@H]2CC[C@@H](O2)[C@@H](C)C(=O)O1,Potency,[8],14.1 µM (active)
same,Potency,[9],0.0889 µM (active)
same,Potency,[10],0.0997 µM (active)
same,outcome,[11],inactive
COc1cc(O)c2c(c1)/C=C/C[C@H](O)[C@H](O)C(=O)/C=C\C[C@H](C)OC2=O,Potency,[12],2.44 µM (active)
CNC(=O)Oc1cc(C)c(C=Cc2cncc(C(=O)NC)c2)c(C)c1,Potency,[12],0.654 µM (active)
same,outcome,[13],inactive
